Reference: PubChem BioAssay (Tox21)
Records with an inconclusive call do not appear. Entries that show only a call come without a potency. Values without a mark were called inactive. Activity calls are given as the source filed them. Unless noted, the call rests on the fitted dose curve; in most records, active means well fitted curve in the direction sought with a large enough effect in the repeat runs; inconclusive means weak or mixed curves; inactive means no such curve, though single readings can be large; an effect the other way counts as inactive or inconclusive.

Columns and labels:
[1] = biological target: Peroxisome proliferator-activated receptor gamma (Homo sapiens) (UniProt P37231); test: qHTS assay to identify small molecule antagonists of the peroxisome proliferator-activated receptor gamma (PPARg) signaling pathway (AID 743191; calls by dose curve; further: nearly all actives have a fitted effect of over 30% in size; further: potency means the concentration at half of the fitted maximal effect)
Peroxisome proliferator-activated receptor gamma (Homo sapiens), sequence (P37231 whole entry, looked up): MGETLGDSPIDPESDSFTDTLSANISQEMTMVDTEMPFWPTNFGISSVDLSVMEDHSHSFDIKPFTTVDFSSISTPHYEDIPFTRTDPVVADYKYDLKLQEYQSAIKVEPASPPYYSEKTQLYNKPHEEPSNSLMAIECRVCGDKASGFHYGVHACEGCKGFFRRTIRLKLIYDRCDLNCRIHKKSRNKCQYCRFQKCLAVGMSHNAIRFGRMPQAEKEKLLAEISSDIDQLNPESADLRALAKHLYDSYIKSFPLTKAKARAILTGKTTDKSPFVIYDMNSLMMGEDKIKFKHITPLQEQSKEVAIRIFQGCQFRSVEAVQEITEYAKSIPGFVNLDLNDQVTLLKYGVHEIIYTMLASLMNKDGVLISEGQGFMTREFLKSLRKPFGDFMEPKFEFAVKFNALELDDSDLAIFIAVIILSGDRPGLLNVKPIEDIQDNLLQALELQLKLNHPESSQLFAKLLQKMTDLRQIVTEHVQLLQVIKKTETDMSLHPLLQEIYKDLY
How it was run: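 Beta-lactamase reporter under UAS control in HEK293H PPARg-bla cells; compound treatment 17 h at 37C. Read-out: fluorescence intensity after 1 h room-temperature incubation with LiveBLAzer B/G FRET substrate.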

[2] = qHTS assay for small molecule agonists of the antioxidant response element (ARE) signaling pathway (AID 743202; active means well fitted activation curve with a large enough effect in the signal ratio in the repeat runs, not every such curve was filed as active; the % refers to the signal ratio; further: potency means the concentration at half of the fitted maximal effect)
How it was run: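 An ARE-responsive beta-lactamase gene stably integrated in HepG2 cells serves as reporter. After 5 h plating and 16 h compound incubation at 37 C, fluorescence of the B/G FRET substrate was measured.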

[3] = qHTS assay for small molecule agonists of the antioxidant response element (ARE) signaling pathway - cell viability counter screen (AID 743203; calls by dose curve; further: nearly all actives have a fitted effect of over 55% in size; further: potency means the concentration at half of the fitted maximal effect)
How it was run: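 ARE-bla HepG2 cells were plated, rested 5 h at 37C/5% CO2, then exposed to compounds in DMSO for 16 h. Viability was read as CellTiter-Glo luminescence after 30 min at room temperature, in the same wells as the ARE screen.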

[4] = qHTS assay for small molecule activators of the heat shock response signaling pathway - cell viability counter screen (AID 743209); further: nearly all actives have a fitted effect of over 50% in size
How it was run: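 HSE-bla HeLa cells plated overnight, then exposed to Tox21 compounds (23 nL in DMSO) for 5 h at 37 C. After the bla reporter read, CellTiter-Glo was added in the same wells and luminescence read after 30 min at room temperature.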

[5] = biological target: Peroxisome proliferator-activated receptor delta (Homo sapiens) (UniProt Q03181); test: qHTS assay to identify small molecule agonists of the peroxisome proliferator-activated receptor delta (PPARd) signaling pathway (AID 743212; calls by dose curve; further: potency means the concentration at half of the fitted maximal effect)
Peroxisome proliferator-activated receptor delta (Homo sapiens), sequence (Q03181 whole entry, looked up): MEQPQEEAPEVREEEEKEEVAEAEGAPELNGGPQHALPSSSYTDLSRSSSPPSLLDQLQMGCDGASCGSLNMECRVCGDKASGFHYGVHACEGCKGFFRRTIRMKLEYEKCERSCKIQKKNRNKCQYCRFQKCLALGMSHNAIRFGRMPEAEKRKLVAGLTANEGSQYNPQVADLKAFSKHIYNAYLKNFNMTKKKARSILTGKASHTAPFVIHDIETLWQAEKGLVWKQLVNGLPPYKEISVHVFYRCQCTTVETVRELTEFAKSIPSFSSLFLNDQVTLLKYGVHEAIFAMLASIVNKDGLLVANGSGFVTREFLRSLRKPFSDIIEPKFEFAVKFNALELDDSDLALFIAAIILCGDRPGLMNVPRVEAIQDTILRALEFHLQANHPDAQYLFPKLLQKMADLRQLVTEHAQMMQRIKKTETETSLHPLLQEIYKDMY
How it was run: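 HEK293H UAS-bla reporter cells, human PPARd system; compounds delivered in DMSO after 5 h plating, then at 37 C. Beta-lactamase FRET read, 2 h RT substrate step.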

[6] = qHTS assay to identify small molecule antagonists of the peroxisome proliferator-activated receptor delta (PPARd) signaling pathway - cell viability counter screen (AID 743213); further: nearly all actives have a fitted effect of over 50% in size; further: potency means the concentration at half of the fitted maximal effect
How it was run: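 HEK293H PPARd UAS-bla cells, 5 h pre-incubation, compound + L165041 300 nM final, 17 h 37 C; B/G FRET substrate 2 h RT; then CellTiter-Glo 30 min RT, luminescence.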

[7] = biological target: Peroxisome proliferator-activated receptor delta (Homo sapiens) (UniProt Q03181); test: qHTS assay to identify small molecule antagonists of the peroxisome proliferator-activated receptor delta (PPARd) signaling pathway (AID 743215; active means well fitted inhibition curve with a large enough effect in the signal ratio in the repeat runs, not every such curve was filed as active; the % refers to the signal ratio;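 further: cells stimulated with agonist L165041 at 300 nM final during compound exposure; series mostly up to about 62 µM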)
How it was run: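 PPARd-bla HEK293H cells (UAS-bla reporter) preincubated 5 h, then given compound plus 300 nM final L165041 agonist for 17 h at 37 C. Beta-lactamase activity read by LiveBLAzer B/G FRET substrate fluorescence after 2 h at room temperature.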

[8] = qHTS assay to identify small molecule agonists of the farnesoid-X-receptor (FXR) signaling pathway - cell viability counter screen (AID 743218); further: nearly all actives have a fitted effect of over 45% in size; further: potency means the concentration at half of the fitted maximal effect
How it was run: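 FXR-UAS-bla HEK 293T cells exposed to compounds for 16 h at 37C. Cytotoxicity read in the same wells by CellTiter-Glo luminescence after 30 min at room temperature, following the beta-lactamase FRET read.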

[9] = qHTS assay to identify small molecule antagonists of the farnesoid-X-receptor (FXR) signaling pathway - cell viability counter screen (AID 743221; active means well fitted cell-killing curve with a large enough effect in the repeat runs, not every such curve was filed as active; further: nearly all actives have a fitted effect of over 50% in size; further: potency means the concentration at half of the fitted maximal effect)
How it was run: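 Cytotoxicity is taken from ATP luminescence (CellTiter-Glo, 30 min, room temperature) in FXR-bla HEK 293T cells previously incubated 16 h at 37 C with compound and chenodeoxycholic acid at 50 uM final.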

[10] = qHTS assay to identify small molecule agonists of the vitamin D receptor (VDR) signaling pathway - cell viability counter screen (AID 743224); further: nearly all actives have a fitted effect of over 50% in size; further: potency means the concentration at half of the fitted maximal effect
How it was run: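 VDR-bla cells, 4 h after plating, exposed to compounds for 16 h at 37C; viability then read in the same wells as CellTiter-Glo luminescence after 30 min at room temperature, following the bla FRET read.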

[11] = qHTS assay to identify small molecule antagonists of the peroxisome proliferator-activated receptor gamma (PPARg) signaling pathway - cell viability counter screen (AID 743194); further: nearly all actives have a fitted effect of over 55% in size; further: potency means the concentration at half of the fitted maximal effect
How it was run: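 Viability was measured as CellTiter-Glo luminescence in GeneBLAzer PPARg UAS-bla HEK293H cells. These cells had been exposed 17 h at 37 C to compounds together with rosiglitazone at 50 nM final, with the beta-lactamase readout taken in the same wells.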

[12] = qHTS assay for small molecule activators of the heat shock response signaling pathway (AID 743210; active means well fitted activation curve with a large enough effect in the signal ratio in the repeat runs, with a control signal flat, not every such curve was filed as active; the % refers to the signal ratio;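 further: HeLa cells with beta-lactamase reporter driven by heat shock elements; series mostly up to about 63 µM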)
How it was run: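 In HSE-bla HeLa cells, 5 h compound incubation (37 C) precedes addition of LiveBLAzer B/G substrate; after 2.5 h at room temperature, fluorescence intensity indicates reporter induction.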

[13] = qHTS assay to identify small molecule agonists of the peroxisome proliferator-activated receptor delta (PPARd) signaling pathway - cell viability counter screen (AID 743211); further: nearly all actives have a fitted effect of over 55% in size; further: potency means the concentration at half of the fitted maximal effect
How it was run: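 Tox21 library compounds, delivered in DMSO, were incubated 17 h with PPARd-bla HEK293H cells; cytotoxicity was taken from CellTiter-Glo luminescence read 30 min after reagent addition.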

[14] = biological target: Bile acid receptor (Homo sapiens) (UniProt Q96RI1); test: qHTS assay to identify small molecule antagonists of the farnesoid-X-receptor (FXR) signaling pathway (AID 743217; active means well fitted inhibition curve with a large enough effect in the signal ratio in the repeat runs, not every such curve was filed as active; the % refers to the signal ratio)
Bile acid receptor (Homo sapiens), sequence (Q96RI1 whole entry, looked up): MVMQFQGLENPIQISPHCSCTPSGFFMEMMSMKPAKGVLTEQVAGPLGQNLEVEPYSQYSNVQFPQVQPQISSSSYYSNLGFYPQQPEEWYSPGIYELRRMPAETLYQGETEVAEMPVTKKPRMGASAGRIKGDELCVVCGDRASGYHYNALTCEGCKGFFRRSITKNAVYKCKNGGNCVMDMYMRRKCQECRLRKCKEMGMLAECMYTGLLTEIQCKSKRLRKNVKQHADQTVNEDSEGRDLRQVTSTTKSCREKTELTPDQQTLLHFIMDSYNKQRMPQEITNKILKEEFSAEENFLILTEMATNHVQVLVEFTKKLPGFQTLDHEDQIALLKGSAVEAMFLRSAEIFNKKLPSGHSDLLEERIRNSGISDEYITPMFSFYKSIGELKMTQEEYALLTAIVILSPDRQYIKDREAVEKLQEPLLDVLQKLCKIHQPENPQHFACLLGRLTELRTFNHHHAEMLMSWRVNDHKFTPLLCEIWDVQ
How it was run: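 FXR-UAS-bla HEK 293T cells (beta-lactamase reporter) given compound plus chenodeoxycholic acid (50 uM final), 16 h at 37C. LiveBLAzer B/G FRET substrate added for 2 h at room temperature; fluorescence read.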

[15] = biological target: Peroxisome proliferator-activated receptor gamma (Homo sapiens) (UniProt P37231); test: qHTS assay to identify small molecule agonists of the peroxisome proliferator-activated receptor gamma (PPARg) signaling pathway (AID 743094; active means well fitted activation curve with a large enough effect in the signal ratio in the repeat runs, not every such curve was filed as active; the % refers to the signal ratio; further: potency means the concentration at half of the fitted maximal effect)
How it was run: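 GeneBLAzer PPARg UAS-bla HEK293H cells were plated, rested 5 h, then exposed to compounds for 17 h at 37C. Beta-lactamase activity was read by LiveBLAzer B/G FRET substrate fluorescence after 1 h at room temperature.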

[16] = biological target: Vitamin D3 receptor (Homo sapiens) (UniProt P11473); test: qHTS assay to identify small molecule agonists of the vitamin D receptor (VDR) signaling pathway (AID 743222; calls by dose curve)
Vitamin D3 receptor (Homo sapiens), sequence (P11473 whole entry, looked up): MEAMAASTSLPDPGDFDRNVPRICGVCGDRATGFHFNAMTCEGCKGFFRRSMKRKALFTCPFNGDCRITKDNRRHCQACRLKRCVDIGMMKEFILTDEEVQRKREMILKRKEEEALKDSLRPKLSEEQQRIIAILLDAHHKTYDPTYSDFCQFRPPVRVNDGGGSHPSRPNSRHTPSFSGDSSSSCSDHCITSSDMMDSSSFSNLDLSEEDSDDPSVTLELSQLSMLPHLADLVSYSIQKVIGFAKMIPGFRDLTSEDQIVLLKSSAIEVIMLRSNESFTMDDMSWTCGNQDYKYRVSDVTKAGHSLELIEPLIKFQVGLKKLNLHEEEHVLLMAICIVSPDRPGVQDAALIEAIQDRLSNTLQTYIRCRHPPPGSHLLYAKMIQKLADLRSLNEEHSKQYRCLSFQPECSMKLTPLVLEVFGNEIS
How it was run: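 VDR-bla cells plated 4 h at 37 C, then exposed to compounds for 16 h at 37 C. Beta-lactamase reporter activity measured by fluorescence after 2 h room-temperature loading with LiveBLAzer B/G FRET substrate.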

[17] = biological target: Vitamin D3 receptor (Homo sapiens) (UniProt P11473); test: qHTS assay to identify small molecule antagonists of the vitamin D receptor (VDR) signaling pathway (AID 743223; active means well fitted inhibition curve with a large enough effect in the signal ratio in the repeat runs, not every such curve was filed as active; the % refers to the signal ratio)
How it was run: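 Quantitative HTS in VDR-bla reporter cells stimulated with 1alpha,25-dihydroxyvitamin D3, 3 nM final. Compound exposure 16 h, 37C, 5% CO2. Read-out: beta-lactamase FRET substrate fluorescence, 2 h RT.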

[18] = qHTS assay to identify small molecule that activate the aryl hydrocarbon receptor (AhR) signaling pathway - cell viability counter screen (AID 743086);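 further: HepG2 liver cells carrying the AhR DRE luciferase reporter; series mostly up to about 70 µM; nearly all actives have a fitted effect of over 45% in size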
How it was run: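 Cytotoxicity counter screen: CellTiter-Fluor signal (30 min, 37 C) in 4000 HepG2 cells/well carrying the DRE-luciferase reporter, following 24 h compound exposure at 37 C.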

[19] = biological target: Bile acid receptor (Homo sapiens) (UniProt Q96RI1); test: qHTS assay to identify small molecule agonists of the farnesoid-X-receptor (FXR) signaling pathway (AID 743220; active means well fitted activation curve with a large enough effect in the signal ratio in the repeat runs, not every such curve was filed as active; the % refers to the signal ratio)
How it was run: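 Beta-lactamase reporter under UAS control in GeneBLAzer FXR HEK 293T cells (5000/well) measured with LiveBLAzer FRET substrate after 2 h at room temperature. Compound exposure lasted 16 h at 37C.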

Structure (SMILES) | Potency [1] | Potency [2] | Potency [3] | Potency [4] | Potency [5] | Potency [6] | Potency [7] | Potency [8] | Potency [9] | Potency [10] | Potency [11] | Potency [12] | Potency [13] | Potency [14] | Potency [15] | Potency [16] | outcome [17] | Potency [18] | Potency [19]
CCOC(=O)C(=O)CCc1ccccc1 | inactive | inactive | inactive | inactive | inactive | inactive | inactive | inactive | inactive | inactive |  |  |  |  |  |  |  |  | 
O=C(O)C1(C(=O)O)CCC1.[NH2-].[NH2-].[Pt+2] | inactive |  | inactive | inactive | inactive |  | inactive | inactive | inactive | inactive | inactive | inactive | inactive | inactive |  |  |  |  | 
CN1Cc2cc(C(=O)N3CCC(C4CCNCC4)CC3)ccc2NC(CC(=O)O)C1=O (centres undefined) |  | inactive | inactive | inactive | inactive | inactive | inactive | inactive | inactive | inactive | inactive | inactive | inactive |  |  |  |  |  | 
O=C(CS)Nc1ccccc1 |  | inactive |  | inactive | inactive | inactive | inactive | inactive | inactive | inactive |  |  | inactive | inactive | inactive | inactive | inactive |  | 
CCC(C)c1cc(C(C)(C)C)c(O)c(C(C)(C)C)c1 (centres undefined) |  |  | inactive |  |  |  | inactive |  | inactive | inactive | inactive |  |  |  |  | inactive |  | inactive | 
O=C(O)c1nc(Cl)c(Cl)c(Cl)c1Cl |  |  | inactive | inactive | inactive |  | inactive | inactive | inactive | inactive | inactive |  | inactive |  |  |  |  | inactive | 
CCCCC |  | inactive | inactive |  | inactive |  | inactive | inactive | inactive | inactive |  | inactive | inactive | inactive |  | inactive | inactive | inactive | inactive
O=C1[C@H]2CCCC[C@H]2C(=O)N1CCCCN1CCN(c2nsc3ccccc23)CC1 |  | 23.7 µM (active) | inactive | inactive | inactive | inactive | inactive | inactive | inactive | inactive | inactive | inactive | inactive | inactive |  |  |  |  | 
O=C(O)C1(C(=O)Nc2ccc(Cl)cc2Cl)CC1 |  |  |  | inactive |  |  |  |  | inactive | inactive |  | inactive |  |  |  |  |  | inactive | inactive
COc1cc2nc(Cl)nc(N)c2cc1OC |  |  |  | inactive |  | inactive |  | inactive | inactive | inactive | inactive |  | inactive |  |  | inactive | inactive |  | 
CN1CCC(N(Cc2cccs2)c2ccccc2)CC1 |  |  | inactive |  | inactive |  |  |  |  | 33.5 µM (active) | inactive |  |  |  | inactive |  |  |  | 
Cc1ccc(N=Nc2c(O)c(C(=O)O)cc3ccccc23)c(S(=O)(=O)O)c1 | inactive |  | inactive |  | inactive |  | inactive | inactive | inactive | inactive | inactive | inactive | inactive |  | inactive |  |  |  | 
Cc1ccc(C(=O)Oc2ccc(C(O)CNC(C)(C)C)cc2OC(=O)c2ccc(C)cc2)cc1 (centres undefined) |  |  |  |  |  |  |  |  | inactive | inactive | inactive | inactive | 29.8 µM (active) |  |  |  |  |  | inactive
C/C=C(/C(=C/C)c1ccc(OC(C)=O)cc1)c1ccc(OC(C)=O)cc1 |  | 13.3 µM (active) | inactive | inactive | inactive |  | inactive | inactive | inactive |  |  |  |  |  |  | inactive |  |  | 
O=C(NCC1CN(c2ccc(N3CCOCC3=O)cc2)C(=O)O1)c1ccc(Cl)s1 (centres undefined) |  | inactive |  | inactive | inactive |  | inactive | inactive | inactive | inactive | inactive |  | inactive |  |  | inactive | inactive |  | 
CC(C)CC(=O)C1C(=O)c2ccccc2C1=O |  |  | inactive | inactive | inactive | inactive | inactive | inactive | inactive | inactive | inactive | inactive |  |  |  |  |  | inactive | inactive
CC(C)O.CC(C)O.CCOC(=O)/C=C(\C)O.CCOC(=O)/C=C(\C)O.[Ti] |  |  | inactive | inactive |  | inactive |  | inactive |  | inactive | inactive |  | inactive |  |  | inactive | inactive | inactive | 
CCO[C@H](Cc1ccc(OCCc2ccc(OS(C)(=O)=O)cc2)cc1)C(=O)O |  |  | inactive |  | 11.9 µM (active) | inactive | inactive | inactive | inactive | inactive | inactive | inactive |  |  | 0.12 µM (active) | inactive |  |  | 
Cc1cc(N)c2cc(NC(=O)Nc3ccc4nc(C)cc(N)c4c3)ccc2n1 |  |  |  | inactive |  |  |  | inactive | 18.8 µM (active) |  |  |  |  |  |  | inactive | inactive | inactive | 
COc1ccc2cccc(CCNC(C)=O)c2c1 | inactive | inactive | inactive | inactive |  | inactive |  | inactive | inactive | inactive | inactive | inactive | inactive |  |  | inactive | inactive |  | 
CCCCCCOC(=O)NC(=N)c1ccc(NCc2nc3cc(C(=O)N(CCC(=O)OCC)c4ccccn4)ccc3n2C)cc1 | 29.8 µM (active) |  | 26.6 µM (active) |  |  | 23.7 µM (active) |  | 26.6 µM (active) |  | 29.8 µM (active) | 13.3 µM (active) | inactive | 21.1 µM (active) |  |  |  | inactive |  | inactive
